# Many of the other results were omitted from the sample, so the strongest signals are more common in it than they were.
# B1: AFCNVH (Aspergillus fumigatus) (protein)
# chain: MSLRGFHTTCDTIVLKDKHILSSRCKRPDGTYSFSEIDLNDCLGNNNGKFVWGGESFVDSASQVNLALEGGEGRPMLHAQLNDWHGSVQSASVNLGECIQNEAGGLEYMHC
# Key:
# Experiment in all cases: glycan array binding signal (z-score within array); higher = stronger binding
# Settings in all cases: glycan notation: IUPAC condensed, linker removed
# [1] = biological target: Fuc(a1-2)Gal(b1-4)Fuc(a1-3)]GlcNAc(b1-2)Man(a1-3)[Fuc(a1-2)Gal(b1-4)[Fuc(a1-3)]GlcNAc(b1-2)Man(a1-6)]Man(b1-4)GlcNAc(b1-4)GlcNAc
# Outline: (§1)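 The binding signal is a Z-score computed within each array. Data were drawn from 3228 arrays in the Consortium for Functional Glycomics database, restricted to those with a known protein sequence. Scores were averaged over arrays of the same protein sequence at different concentrations or buffers, and over linkers, and negative values can be taken as non-binding.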
# [2] = biological target: Fuc(a1-2)Gal(b1-4)GlcNAc(b1-2)Man(a1-3)[Fuc(a1-2)Gal(b1-4)GlcNAc(b1-2)Man(a1-6)]Man(b1-4)GlcNAc(b1-4)[Fuc(a1-6)]GlcNAc
# Outline: as §1
# [3] = biological target: Fuc(a1-2)Gal(b1-4)GlcNAc(b1-2)[Fuc(a1-2)Gal(b1-4)GlcNAc(b1-4)]Man(a1-3)[Fuc(a1-2)Gal(b1-4)GlcNAc(b1-2)Man(a1-6)]Man(b1-4)GlcNAc(b1-4)GlcNAc
# Outline: as §1
# [4] = biological target: Fuc(a1-2)[Gal(a1-3)]Gal(b1-3)GlcNAc(b1-2)Man(a1-3)[Fuc(a1-2)[Gal(a1-3)]Gal(b1-3)GlcNAc(b1-2)Man(a1-6)]Man(b1-4)GlcNAc(b1-4)[Fuc(a1-6)]GlcNAc
# Outline: as §1
# [5] = biological target: Fuc(a1-2)[Gal(a1-4)]Gal(b1-4)GlcNAc
# Outline: as §1
# [6] = biological target: Fuc(a1-3)[Gal(b1-4)]Glc6S
# Outline: as §1
# [7] = biological target: Fuc(a1-3)[Gal(b1-4)]GlcNAc6S
# Outline: as §1
# [8] = biological target: Fuc(a1-3)[GalNAc(b1-4)]GlcNAc6S
# Outline: as §1
# [9] = biological target: Gal(a1-3)Gal(b1-3)GlcNAc
# Outline: as §1
# [10] = biological target: Gal(a1-3)GalNAc
# Outline: as §1
# [11] = biological target: Gal(b1-3)GalNAc(b1-3)Gal(a1-4)Gal(b1-4)Glc
# Outline: as §1
# [12] = biological target: Gal(b1-3)GlcNAc(b1-6)Gal(b1-4)GlcNAc
# Outline: as §1
# [13] = biological target: Gal(b1-3)[Neu5Ac(a2-6)]GalNAc
# Outline: as §1
# [14] = biological target: Gal(b1-4)GlcNAc(b1-2)[Gal(b1-4)GlcNAc(b1-6)]Man(a1-6)[Gal(b1-4)GlcNAc(b1-2)Man(a1-3)]Man(b1-4)GlcNAc(b1-4)[Fuc(a1-6)]GlcNAc
# Outline: as §1
# [15] = biological target: Gal(b1-4)GlcNAc(b1-3)Gal(b1-4)GlcNAc(b1-3)[Gal(b1-4)GlcNAc(b1-3)Gal(b1-4)GlcNAc(b1-6)]GalNAc
# Outline: as §1
# [16] = biological target: Gal(b1-4)GlcNAc(b1-3)[GlcNAc(b1-6)]Gal(b1-4)GlcNAc
# Outline: as §1
# [17] = biological target: GalNAc(a1-3)GalNAc(b1-3)Gal(a1-4)Gal(b1-4)Glc
# Outline: as §1
# [18] = biological target: GalNAc(b1-3)Gal(a1-6)Gal(b1-4)Glc
# Outline: as §1
# [19] = biological target: GalNAc(b1-4)GlcNAc(b1-2)Man
# Outline: as §1
# [20] = biological target: GalNAc(b1-4)GlcNAc(b1-2)Man(a1-3)[GalNAc(b1-4)GlcNAc(b1-2)Man(a1-6)]Man(b1-4)GlcNAc(b1-4)GlcNAc
# Outline: as §1
# [21] = biological target: GalNAc3S(b1-4)GlcNAc
# Outline: as §1
# [22] = biological target: GlcNAc(a1-3)Gal(b1-4)GlcNAc
# Outline: as §1
# [23] = biological target: GlcNAc(a1-4)Gal(b1-4)GlcNAc(b1-3)Gal(b1-4)Glc
# Outline: as §1
# [24] = biological target: GlcNAc(b1-2)Man(a1-3)[GlcNAc(b1-2)Man(a1-6)]Man(b1-4)GlcNAc(b1-4)GlcNAc
# Outline: as §1
# [25] = biological target: GlcNAc(b1-2)Man(a1-3)[GlcNAc(b1-4)][GlcNAc(b1-2)Man(a1-6)]Man(b1-4)GlcNAc(b1-4)GlcNAc
# Outline: as §1
# [26] = biological target: GlcNAc(b1-2)[GlcNAc(b1-6)]Man(a1-6)[GlcNAc(b1-2)Man(a1-3)]Man(b1-4)GlcNAc(b1-4)GlcNAc
# Outline: as §1
# [27] = biological target: GlcNAc(b1-3)Gal(b1-4)Glc
# Outline: as §1
# [28] = biological target: GlcNAc(b1-3)Gal(b1-4)GlcNAc(b1-3)Gal(b1-4)GlcNAc(b1-2)[GlcNAc(b1-3)Gal(b1-4)GlcNAc(b1-3)Gal(b1-4)GlcNAc(b1-6)]Man(a1-6)[GlcNAc(b1-3)Gal(b1-4)GlcNAc(b1-3)Gal(b1-4)GlcNAc(b1-2)Man(a1-3)]Man(b1-4)GlcNAc(b1-4)[Fuc(a1-6)]GlcNAc
# Outline: as §1
# [29] = biological target: GlcNAc(b1-3)Gal(b1-4)GlcNAc(b1-3)Gal(b1-4)GlcNAc(b1-3)Gal(b1-4)GlcNAc(b1-2)Man(a1-3)[GlcNAc(b1-3)Gal(b1-4)GlcNAc(b1-3)Gal(b1-4)GlcNAc(b1-3)Gal(b1-4)GlcNAc(b1-2)Man(a1-6)]Man(b1-4)GlcNAc(b1-4)GlcNAc
# Outline: as §1
# [30] = biological target: GlcNAc(b1-3)Gal(b1-4)GlcNAc(b1-3)Gal(b1-4)GlcNAc(b1-3)Gal(b1-4)GlcNAc(b1-2)[GlcNAc(b1-3)Gal(b1-4)GlcNAc(b1-3)Gal(b1-4)GlcNAc(b1-3)Gal(b1-4)GlcNAc(b1-6)]Man(a1-6)[GlcNAc(b1-3)Gal(b1-4)GlcNAc(b1-3)Gal(b1-4)GlcNAc(b1-3)Gal(b1-4)GlcNAc(b1-2)Man(a1-3)]Man(b1-4)GlcNAc(b1-4)[Fuc(a1-6)]GlcNAc
# Outline: as §1
# [31] = biological target: GlcNAc(b1-3)Gal(b1-4)GlcNAc(b1-3)Gal(b1-4)GlcNAc(b1-3)Gal(b1-4)GlcNAc(b1-3)Gal(b1-4)GlcNAc(b1-2)Man(a1-3)[GlcNAc(b1-3)Gal(b1-4)GlcNAc(b1-3)Gal(b1-4)GlcNAc(b1-3)Gal(b1-4)GlcNAc(b1-3)Gal(b1-4)GlcNAc(b1-2)Man(a1-6)]Man(b1-4)GlcNAc(b1-4)[Fuc(a1-6)]GlcNAc
# Outline: as §1
# [32] = biological target: GlcNAc(b1-3)Gal(b1-4)GlcNAc(b1-3)Gal(b1-4)GlcNAc(b1-3)Gal(b1-4)GlcNAc(b1-3)Gal(b1-4)GlcNAc(b1-2)[GlcNAc(b1-3)Gal(b1-4)GlcNAc(b1-3)Gal(b1-4)GlcNAc(b1-3)Gal(b1-4)GlcNAc(b1-3)Gal(b1-4)GlcNAc(b1-6)]Man(a1-6)[GlcNAc(b1-3)Gal(b1-4)GlcNAc(b1-3)Gal(b1-4)GlcNAc(b1-3)Gal(b1-4)GlcNAc(b1-3)Gal(b1-4)GlcNAc(b1-2)Man(a1-3)]Man(b1-4)GlcNAc(b1-4)[Fuc(a1-6)]GlcNAc
# Outline: as §1
# [33] = biological target: GlcNAc(b1-3)[GlcNAc(b1-4)][GlcNAc(b1-6)]GlcNAc
# Outline: as §1
# [34] = biological target: GlcNAc(b1-4)GlcNAc(b1-4)GlcNAc(b1-4)GlcNAc(b1-4)GlcNAc
# Outline: as §1
# [35] = biological target: GlcNAc(b1-6)GalNAc
# Outline: as §1
# [36] = biological target: Kdn(a2-3)Gal(b1-4)[Fuc(a1-3)]GlcNAc
# Outline: as §1
# [37] = biological target: Man(a1-2)Man(a1-3)[Man(a1-2)Man(a1-6)]Man(a1-6)[Man(a1-2)Man(a1-2)Man(a1-3)]Man(b1-4)GlcNAc(b1-4)GlcNAc
# Outline: as §1
# [38] = biological target: Man(b1-4)GlcNAc
# Outline: as §1
# [39] = biological target: Neu5Ac(a2-3)Gal(b1-3)GlcNAc(b1-2)[Neu5Ac(a2-3)Gal(b1-3)GlcNAc(b1-4)]Man(a1-6)[Neu5Ac(a2-3)Gal(b1-3)GlcNAc(b1-2)Man(a1-3)]Man(b1-4)GlcNAc(b1-4)GlcNAc
# Outline: as §1
# [40] = biological target: Neu5Ac(a2-3)Gal(b1-3)GlcNAc(b1-3)GalNAc
# Outline: as §1
# [41] = biological target: Neu5Ac(a2-3)Gal(b1-3)GlcNAc6S
# Outline: as §1
# [42] = biological target: Neu5Ac(a2-3)Gal(b1-3)[Fuc(a1-4)]GlcNAc(b1-3)Gal(b1-4)[Fuc(a1-3)]GlcNAc
# Outline: as §1
# [43] = biological target: Neu5Ac(a2-3)Gal(b1-3)[Neu5Ac(a2-6)]GlcNAc(b1-3)[Fuc(a1-3)[Gal(b1-4)]GlcNAc(b1-6)]Gal(b1-4)Glc
# Outline: as §1
# [44] = biological target: Neu5Ac(a2-3)Gal(b1-3)]Neu5Ac(a2-3)Gal(b1-4)]GlcNAc
# Outline: as §1
# [45] = biological target: Neu5Ac(a2-3)Gal(b1-4)GlcNAc(b1-2)[Neu5Ac(a2-3)Gal(b1-4)GlcNAc(b1-4)]Man(a1-3)[GlcNAc(b1-4)][Neu5Ac(a2-3)Gal(b1-4)GlcNAc(b1-2)[Neu5Ac(a2-3)Gal(b1-4)GlcNAc(b1-6)]Man(a1-6)]Man(b1-4)GlcNAc(b1-4)GlcNAc
# Outline: as §1
# [46] = biological target: Neu5Ac(a2-3)Gal(b1-4)GlcNAc(b1-3)Gal(b1-4)[Fuc(a1-3)]GlcNAc
# Outline: as §1
# [47] = biological target: Neu5Ac(a2-3)Gal(b1-4)GlcNAc(b1-3)GalNAc
# Outline: as §1
# [48] = biological target: Neu5Ac(a2-3)GalNAc(b1-4)GlcNAc
# Outline: as §1
# [49] = biological target: Neu5Ac(a2-8)Neu5Ac(a2-3)Gal(b1-3)GalNAc(b1-4)[Neu5Ac(a2-3)]Gal(b1-4)Glc
# Outline: as §1
# [50] = biological target: Neu5Ac(a2-8)Neu5Gc(a2-3)Gal(b1-4)GlcNAc
# Outline: as §1
# [51] = biological target: Neu5Gc(a2-3)Gal(b1-4)Glc
# Outline: as §1
binder,measurement,setting,value
B1,glycan array binding signal (z-score),[1],-0.233
same,glycan array binding signal (z-score),[2],-0.175
same,glycan array binding signal (z-score),[3],-0.277
same,glycan array binding signal (z-score),[4],-0.326
same,glycan array binding signal (z-score),[5],0.231
same,glycan array binding signal (z-score),[6],-0.331
same,glycan array binding signal (z-score),[7],-0.372
same,glycan array binding signal (z-score),[8],0.612
same,glycan array binding signal (z-score),[9],-0.453
same,glycan array binding signal (z-score),[10],-0.37
same,glycan array binding signal (z-score),[11],-0.212
same,glycan array binding signal (z-score),[12],-0.391
same,glycan array binding signal (z-score),[13],-0.504
same,glycan array binding signal (z-score),[14],-0.378
same,glycan array binding signal (z-score),[15],-0.168
same,glycan array binding signal (z-score),[16],4.53
same,glycan array binding signal (z-score),[17],-0.347
same,glycan array binding signal (z-score),[18],-0.462
same,glycan array binding signal (z-score),[19],4.18
same,glycan array binding signal (z-score),[20],4.08
same,glycan array binding signal (z-score),[21],1.43
same,glycan array binding signal (z-score),[22],4.61
same,glycan array binding signal (z-score),[23],3.99
same,glycan array binding signal (z-score),[24],-0.164
same,glycan array binding signal (z-score),[25],4.58
same,glycan array binding signal (z-score),[26],-0.203
same,glycan array binding signal (z-score),[27],-0.196
same,glycan array binding signal (z-score),[28],3.73
same,glycan array binding signal (z-score),[29],4.24
same,glycan array binding signal (z-score),[30],3.78
same,glycan array binding signal (z-score),[31],1.62
same,glycan array binding signal (z-score),[32],4.73
same,glycan array binding signal (z-score),[33],-0.338
same,glycan array binding signal (z-score),[34],3.83
same,glycan array binding signal (z-score),[35],1.1
same,glycan array binding signal (z-score),[36],-0.455
same,glycan array binding signal (z-score),[37],-0.336
same,glycan array binding signal (z-score),[38],-0.3
same,glycan array binding signal (z-score),[39],-0.439
same,glycan array binding signal (z-score),[40],-0.385
same,glycan array binding signal (z-score),[41],-0.204
same,glycan array binding signal (z-score),[42],-0.305
same,glycan array binding signal (z-score),[43],-0.416
same,glycan array binding signal (z-score),[44],-0.242
same,glycan array binding signal (z-score),[45],-0.351
same,glycan array binding signal (z-score),[46],-0.398
same,glycan array binding signal (z-score),[47],-0.339
same,glycan array binding signal (z-score),[48],-0.24
same,glycan array binding signal (z-score),[49],-0.287
same,glycan array binding signal (z-score),[50],-0.48
same,glycan array binding signal (z-score),[51],-0.447
